Screening results (PubChem BioAssay)
KDM5B inh: KDM5B demethylase inhibition; Q9UGL1; KDM5B demethylase, FDH-coupled NADH fluorescence (FDH is formaldehyde dehydrogenase); Potency, µM (highest dose often 57.7 µM), hits mostly inhibitors; 220,000 compounds, 2.6% hits; active = well fitted inhibition curve with a large enough effect; inconclusive = small, poorly fitted or top-dose-only effect; inactive = no such curve, though single readings can be large or run the other way; also: potency is read from the fitted curve at half-maximal effect; 0% is about no effect; nearly all actives have a fitted effect of over 70% in size
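Here, H3K4me3 peptide (12.5 µM in substrate mix) is demethylated by KDM5BΔAP, 200 nM final, after 10 min compound exposure. Formaldehyde product is coupled through FDH (0.25 U/mL in mix) to NADH fluorescence; 30-min ΔRFU feeds dose-response curves.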
IP6K1 inhibitor: blocks human inositol hexakisphosphate kinase 1; Q92551; IP6K1 kinase, ADP-Glo luminescence, 2 h; hits give low values; activity change, % (series mostly up to about 58 µM); 140,000 compounds, 0.81% hits; AID 1645851; in the data active = activity change below about -25%; also: % is scaled to controls: 0 for no effect and ±100 for the full control effect
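ADP-Glo luminescence measures ADP made by human IP6K1 during a 2 h RT reaction with ATP/IP6 (mix at 1.3 mM/130 uM); top library doses 57.5 and 19.1 uM final.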
Starred values were filed as active, the others as inactive; i = inactive; ? = inconclusive; / = not tested or not shown. Sampled rows, rich in hits. Any-hit rate of the full collection: about 2.8%.

SMILES	KDM5B inh	IP6K1 inhibitor
Cc1cc(C)cc(-c2ccc(CN3CCCC(NC(=O)c4cccc(Cl)c4)C3)cc2)c1 (configuration not stated)	/	15
Cc1cn2nc(-c3nc(C4CCCN(C(=O)c5ccccc5F)C4)no3)cc2c(=O)[nH]1 (configuration not stated)	28µM*	12
Cc1cc(C)cc(-c2ccc(CN3CCCC3C(=O)NCCc3ccccc3)cc2)c1 (configuration not stated)	/	6
COc1cccc(CNC(=O)C2CCN(c3nccc(Nc4ccccc4Cl)n3)CC2)c1	/	10
O=C(CSc1ccccc1C(=O)O)Nc1ccc2c(c1)OCCCO2	i	/
O=C(NC1CC1)c1nc2cccnc2n(CCc2ccccc2)c1=O	/	21
COc1ccccc1C(=O)NC1CCN(C(=O)c2ccc(-c3ccccc3OC)cc2)CC1	/	-1
COc1ccc2[nH]c3c(c2c1)CCNC31CCN(C(=O)NC(C)(C)C)CC1	?	14
CCOC(=O)C1(Cc2ccc(F)cc2)CCCN(C(=O)c2cc3nc(C)cc(C)n3n2)C1 (configuration not stated)	32µM*	6
COc1cc2c(cc1OC)C(C[C@H]1CN(C(=O)Nc3ccc(Cl)cc3)CC[C@H]1CC(=O)O)=NCC2	28µM*	13
c1ccc(-c2c3c(ccc4ccccc43)[o+]c3ccc4ccccc4c23)cc1	i	/
CCC(O)c1cc2n(n1)CCN(C(=O)CCn1cnc3ccccc3c1=O)C2 (configuration not stated)	i	14
COC(=O)N[C@H]1[C@H](OC(=O)c2ccccc2)[C@@H]2O[C@H]1c1ccccc12	/	-11
Cc1nnc2ccc(N3CCCC(NC(=O)c4ccc(Cl)nc4)C3)nn12 (configuration not stated)	/	-8
COc1ccc(S(=O)(=O)NCCNc2ncnc3c2c(C)nn3C)cc1	i	1
O=C(N1CCN(c2ncccn2)CC1)C1(c2ccc(Cl)cc2)CCOCC1	i	-19
COc1ccc(-c2nccc3c(=O)cc(N4CCN(C)CC4)oc23)cn1	32µM*	-12
Cn1cccc1C(=O)N1CCC(Nc2cccnc2)C1 (configuration not stated)	i	6
COc1cccc([S+](=O)([O-])NC2CCN(c3ccc4nnc(-c5ccccc5)n4n3)CC2)c1	/	-12
COCCNC(=O)[C@@H]1C[C@@H](c2ccc(F)cc2)N([S+](=O)([O-])c2ccccc2)C1	i	7
O=[S+]1([O-])NC2(CCN(CC3CCCCC3)CC2)COc2ccccc21	71µM*	-6
O=C1[C@@H]2C[C@@H](CN2Cc2ccccc2)Oc2ccccc2N1Cc1ccccc1	?	11
COCC(=O)N1CCCN(Cc2cccnc2)c2ccccc21	i	-5
Cc1cccn2c3c(c(=O)nc12)C(c1cccc(F)c1)CC(=O)N3 (configuration not stated)	i	-1
COc1cccc(CN2Cc3nc(-c4cc5ccccc5o4)ccc3OCC2=O)c1	50µM*	-9
SMILES	KDM5B inh	IP6K1 inhibitor
O=C(c1ccccc1)N1CCC(Oc2ncccc2C(=O)N2CCCCC2)C1 (configuration not stated)	i	6
Cc1nn(-c2ccc(C(C)C)cc2)c(C)c1[C@@H]1C=C[C@@H](NC(=O)NCc2ccccc2)C1	i	-4
FC(F)(F)c1ccc(/C=N/Nc2cc(C(F)(F)F)ccc2Cl)cc1	i	/
Cc1nc2cnccn2c1C(=O)N1CCCCC1	/	6
COCCn1c(C)nnc1-c1cc(-c2ccnc(OC)c2)ccn1	?	-1
COc1cccc(-c2nc(N3CCOCC3)cc3c2CN(C)C3=O)c1OC	40µM*	10
Cc1[nH]c2ccc(C(=O)N3CCC4(CCCN(C)C4=O)C3)cc2c1C (configuration not stated)	i	7
O=C(c1cc2c(s1)CCCC2)N1CCc2c(nc3cc(-c4ccccc4)[nH]n3c2=O)C1	i	30
COc1ccccc1Cn1c(=O)c(C(=O)N2CCN(C(=O)C3CC3)CC2)nc2cccnc21	/	-3
COc1cccc(NC(=O)c2cc3c(N4CCSCC4)nc(C)cn3n2)c1	28µM*	0
COc1ccc(F)cc1-c1ccc(CN2CCCCC2C(=O)NCCc2ccc(Cl)cc2)cc1 (configuration not stated)	/	-5
COc1ccccc1Nc1ccnc(N2CCN(C(=O)Cc3cccc(Cl)c3)CC2)n1	/	-9
CC(C)CN(C1CCN(C)CC1)C1CN(C(=O)c2cccs2)C1	/	7
Cc1noc(C)c1CN1CCc2nc(C(=O)Nc3cccc(C(F)(F)F)c3)oc2CC1	25µM*	-2
COc1ccc(-c2nc(-c3nnn4c3COC(c3ccccc3Cl)C4)no2)cc1OC (configuration not stated)	?	28
COCCN[C@H]1C[C@@H]2c3[nH]c4ccccc4c3C[C@@H](C(=O)OC)N2[C@H](c2ccccc2)C1	28µM*	3
COc1ccc(CC(=O)N(C)C2CCc3nnc(C)n3CC2)cc1Cl (configuration not stated)	20µM*	5
Cc1cc(NC(=O)C2CCN(c3cc(C(F)(F)F)ncn3)CC2)ccc1Br	28µM*	15
COc1cc2c(cc1OC)C(C[C@H]1CN(S(=O)(=O)c3cccc(C#N)c3)CC[C@H]1CC(=O)O)=NCC2	i	4
Cc1ccc(-n2nc(-c3c(C)nc4scc(CC(=O)N5CCOCC5)n4c3=O)cc2C)cc1	?	9
CNC(=O)c1cccc(-c2cnc(Nc3ccc(Cl)cn3)c3c2CCO3)c1	?	-21
O=C(NCCc1ccc(Cl)cc1)c1ccc2oc(-c3ccccn3)nc2c1	/	-5
O=C(c1ccsc1)N1CCCC2(C1)Nc1cccnc1NC2=NC1CCCC1 (configuration not stated)	8.9µM*	12
CCOc1nccnc1NC1CCN(C(=O)NC)CC1	28µM*	5
O=C1Nc2ccc(-c3ccccc3)cc2C(=O)N2CCN(C(=O)c3cccc(F)c3)C[C@H]12	28µM*	-6
SMILES	KDM5B inh	IP6K1 inhibitor
Cc1ccc(CC(=O)NC2CCN(c3nnc4cccc(C)n34)CC2)cc1	32µM*	36
COc1ccc(C2(C(=O)NC3CCCc4c3[nH]c3ccccc43)CCOCC2)cc1 (configuration not stated)	?	-2
CN(C)CCNC(=O)c1cc(-c2ccccc2F)cc2c1OCCN2Cc1cccnc1	35µM*	-20
COc1ccc(F)cc1-c1cccc(C(=O)O)c1	i	6
Cc1ccc(-c2ccc3nnc(CNC(=O)c4ccco4)n3n2)cc1	32µM*	3
CN(C)CC(=O)N1CCC2(C1)CN(C)c1ccc(C(=O)NCc3cccs3)cc12 (configuration not stated)	40µM*	5
COc1ccc(F)cc1Nc1cnc2ccc(N(C)C)nn12	32µM*	-17
CC(C)NC(=O)N[C@H]1CCN2C(=O)c3cc(-c4ccsc4)ccc3NC(=O)[C@@H]2C1	?	-6
CC1(COc2ccc3[nH]ccc3c2)COc2ccc(C(=O)NCc3cccs3)cc2N1 (configuration not stated)	40µM*	-11
COc1ccc(-c2nc(C3CC3)nc3c2CCN(CCC(C)C)CC3)cc1	79µM*	12
O=C1CC2(CCN(CC3CCNC3)C2)Nc2ccccc2N1 (configuration not stated)	112µM*	17
O=C(O)CCn1ncc2cc(OCC3CCN(C(=O)C4CCCC4)CC3)ccc21	i	-3
Cc1ccc(-c2ncc(C(=O)Nc3cccc(Br)c3)c(-c3ccncc3)n2)cc1	?	21
O=C(Nc1ccc(F)cc1F)N1CCN(c2ccc(Cl)c(Cl)c2)CC1	i	44
O=C(NCc1cccs1)c1ccc2nccn2c1	35µM*	-14
CCc1ccc(NC(=O)C2CCN(c3cc(C(F)(F)F)ncn3)CC2)cc1	?	-14
Cn1cc(CN2CC[C@@H](c3ccc4c(c3)OCO4)[C@H](O)C2)c2ccccc21	?	-1
CCC[C@H]1CN(C(=O)c2ccc3c(c2)nc(NCCOC)n3C)C[C@@H]1N	i	-2
O=C(NCC1Cn2cccc2C(=O)N1Cc1ccccc1)c1ccncc1 (configuration not stated)	i	-3
COCc1cc(CNc2nccc(-c3ccccn3)n2)[nH]n1	?	-20
